Results as given in the supplement of paper PMC11732987, “Enantioselective OTUD7B fragment discovery through chemoproteomics screening and high-throughput optimisation” (Communications Chemistry, 2025).
Unmarked numbers belong to inactive results.

What was measured:
Assay in all cases: log2 ratio of Biotin-Ahx-Ub-VS probe labelling (fragment/DMSO); higher = less target engagement (more negative = stronger competition), active = hit call of the paper (q ≤ 0.05, log2 ratio ≤ -1)
Conditions in all cases: compound concentration: 200 uM; treatment time: 3 h
[1] = biological target: T1, ALG13 (UniProt Q9NP73)
T1 sequence (whole entry): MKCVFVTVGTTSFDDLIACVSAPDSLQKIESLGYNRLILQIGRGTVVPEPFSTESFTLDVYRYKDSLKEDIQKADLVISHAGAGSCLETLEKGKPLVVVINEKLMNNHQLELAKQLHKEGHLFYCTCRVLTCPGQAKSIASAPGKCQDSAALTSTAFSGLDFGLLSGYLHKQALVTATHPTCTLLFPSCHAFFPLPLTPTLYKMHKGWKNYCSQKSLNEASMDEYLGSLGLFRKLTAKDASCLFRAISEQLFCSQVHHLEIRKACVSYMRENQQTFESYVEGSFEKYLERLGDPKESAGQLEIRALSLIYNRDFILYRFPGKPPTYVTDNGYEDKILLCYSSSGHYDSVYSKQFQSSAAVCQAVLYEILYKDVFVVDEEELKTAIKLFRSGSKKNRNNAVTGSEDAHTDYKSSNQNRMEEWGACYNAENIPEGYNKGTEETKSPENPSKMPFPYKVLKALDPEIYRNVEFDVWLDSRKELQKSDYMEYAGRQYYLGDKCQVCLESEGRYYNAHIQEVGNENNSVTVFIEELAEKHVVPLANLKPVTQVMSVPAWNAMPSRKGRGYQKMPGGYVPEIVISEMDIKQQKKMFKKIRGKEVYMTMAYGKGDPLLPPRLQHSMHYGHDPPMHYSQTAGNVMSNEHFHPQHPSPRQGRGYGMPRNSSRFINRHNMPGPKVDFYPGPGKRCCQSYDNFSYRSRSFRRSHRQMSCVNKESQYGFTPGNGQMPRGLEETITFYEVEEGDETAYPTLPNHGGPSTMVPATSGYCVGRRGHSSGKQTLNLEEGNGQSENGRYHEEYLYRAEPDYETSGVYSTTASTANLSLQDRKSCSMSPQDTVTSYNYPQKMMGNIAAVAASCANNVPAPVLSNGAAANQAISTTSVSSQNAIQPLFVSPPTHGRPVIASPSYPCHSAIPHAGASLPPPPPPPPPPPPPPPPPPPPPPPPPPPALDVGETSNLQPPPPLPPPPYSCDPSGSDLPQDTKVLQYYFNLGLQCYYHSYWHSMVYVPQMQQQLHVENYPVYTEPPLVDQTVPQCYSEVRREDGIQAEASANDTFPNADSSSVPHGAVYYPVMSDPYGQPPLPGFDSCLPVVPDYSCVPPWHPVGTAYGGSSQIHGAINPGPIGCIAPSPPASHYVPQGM
In short: (§1)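 Fragment (200 µM) or vehicle was incubated for 3 h with triplicate HEK293T lysate samples of 495 µg, which were then treated with Biotin-Ahx-Ub-VS at 0.5 µM final for 1 h. Labelled DUBs were enriched on NeutrAvidin, digested with LysC and trypsin, and analysed by diaPASEF LC-MS/MS. Values are average log2 fragment/vehicle ratios from an unpaired t-test on global-median-normalised Spectronaut label-free quantities, using proteins with ≥2 unique peptides.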

[2] = biological target: ATXN3 (UniProt P54252)
ATXN3, sequence (P54252 whole entry): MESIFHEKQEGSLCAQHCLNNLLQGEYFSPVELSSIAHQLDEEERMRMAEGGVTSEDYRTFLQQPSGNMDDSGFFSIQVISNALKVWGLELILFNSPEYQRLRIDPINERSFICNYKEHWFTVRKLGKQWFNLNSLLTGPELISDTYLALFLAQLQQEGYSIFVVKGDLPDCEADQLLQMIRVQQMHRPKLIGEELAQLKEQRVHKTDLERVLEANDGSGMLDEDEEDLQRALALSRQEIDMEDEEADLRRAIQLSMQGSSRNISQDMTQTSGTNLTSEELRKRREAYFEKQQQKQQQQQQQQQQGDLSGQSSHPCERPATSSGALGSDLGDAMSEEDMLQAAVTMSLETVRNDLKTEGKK
In short: as §1

[3] = biological target: T2, BAP1 (UniProt Q92560)
T2 sequence (whole entry): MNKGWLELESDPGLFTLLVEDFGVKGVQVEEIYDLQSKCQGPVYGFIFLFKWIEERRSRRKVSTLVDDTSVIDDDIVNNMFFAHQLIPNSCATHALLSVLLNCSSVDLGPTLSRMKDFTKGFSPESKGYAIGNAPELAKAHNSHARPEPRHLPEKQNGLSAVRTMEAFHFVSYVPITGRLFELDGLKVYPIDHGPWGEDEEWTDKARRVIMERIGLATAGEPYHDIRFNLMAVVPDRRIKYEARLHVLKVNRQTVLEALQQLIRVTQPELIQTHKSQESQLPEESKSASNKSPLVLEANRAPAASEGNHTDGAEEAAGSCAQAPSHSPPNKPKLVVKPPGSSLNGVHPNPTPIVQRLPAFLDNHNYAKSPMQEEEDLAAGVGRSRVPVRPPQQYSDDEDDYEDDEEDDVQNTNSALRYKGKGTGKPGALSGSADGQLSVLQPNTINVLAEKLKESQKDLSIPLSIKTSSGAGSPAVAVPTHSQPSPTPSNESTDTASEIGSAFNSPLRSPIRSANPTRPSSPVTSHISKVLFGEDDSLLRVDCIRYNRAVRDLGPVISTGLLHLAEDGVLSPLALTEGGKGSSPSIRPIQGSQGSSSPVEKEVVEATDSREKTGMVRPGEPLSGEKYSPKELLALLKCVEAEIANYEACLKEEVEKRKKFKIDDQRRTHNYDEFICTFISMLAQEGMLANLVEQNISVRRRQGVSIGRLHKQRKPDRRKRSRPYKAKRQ
In short: as §1

[4] = biological target: EIF3F (UniProt O00303)
EIF3F, sequence (O00303 whole entry): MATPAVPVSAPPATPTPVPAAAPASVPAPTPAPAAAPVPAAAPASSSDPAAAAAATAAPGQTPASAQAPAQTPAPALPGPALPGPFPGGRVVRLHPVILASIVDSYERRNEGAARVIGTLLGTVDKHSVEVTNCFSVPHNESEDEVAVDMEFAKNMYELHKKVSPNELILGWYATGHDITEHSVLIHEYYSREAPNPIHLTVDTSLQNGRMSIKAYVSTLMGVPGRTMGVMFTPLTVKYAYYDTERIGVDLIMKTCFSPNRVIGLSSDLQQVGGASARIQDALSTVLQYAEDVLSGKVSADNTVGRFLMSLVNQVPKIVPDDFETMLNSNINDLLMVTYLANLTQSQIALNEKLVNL
In short: as §1

[5] = biological target: EIF3H (UniProt O15372)
EIF3H, sequence (O15372 whole entry): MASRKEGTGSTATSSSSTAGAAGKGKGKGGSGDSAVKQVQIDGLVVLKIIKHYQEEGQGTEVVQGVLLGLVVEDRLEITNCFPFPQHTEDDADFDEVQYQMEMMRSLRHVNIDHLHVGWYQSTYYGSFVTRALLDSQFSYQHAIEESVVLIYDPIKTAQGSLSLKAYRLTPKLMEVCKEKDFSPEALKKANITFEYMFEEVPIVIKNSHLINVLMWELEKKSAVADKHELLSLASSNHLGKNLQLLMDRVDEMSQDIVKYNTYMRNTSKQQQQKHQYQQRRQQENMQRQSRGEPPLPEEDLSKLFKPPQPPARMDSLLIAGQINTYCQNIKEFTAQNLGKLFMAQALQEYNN
In short: as §1

[6] = biological target: T3, FAM105A (UniProt Q9NUU6)
T3 sequence (whole entry): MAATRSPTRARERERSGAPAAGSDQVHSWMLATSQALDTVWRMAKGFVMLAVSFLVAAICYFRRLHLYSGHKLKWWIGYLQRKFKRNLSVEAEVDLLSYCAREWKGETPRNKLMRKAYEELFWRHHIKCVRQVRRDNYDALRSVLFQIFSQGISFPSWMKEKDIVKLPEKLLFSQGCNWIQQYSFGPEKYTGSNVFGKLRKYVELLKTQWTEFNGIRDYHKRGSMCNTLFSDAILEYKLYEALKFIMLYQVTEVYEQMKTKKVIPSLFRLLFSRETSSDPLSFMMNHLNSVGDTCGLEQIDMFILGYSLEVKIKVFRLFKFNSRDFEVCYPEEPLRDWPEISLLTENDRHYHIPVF
In short: as §1

[7] = biological target: OTUB1 (UniProt Q96FW1)
OTUB1, sequence (Q96FW1 whole entry): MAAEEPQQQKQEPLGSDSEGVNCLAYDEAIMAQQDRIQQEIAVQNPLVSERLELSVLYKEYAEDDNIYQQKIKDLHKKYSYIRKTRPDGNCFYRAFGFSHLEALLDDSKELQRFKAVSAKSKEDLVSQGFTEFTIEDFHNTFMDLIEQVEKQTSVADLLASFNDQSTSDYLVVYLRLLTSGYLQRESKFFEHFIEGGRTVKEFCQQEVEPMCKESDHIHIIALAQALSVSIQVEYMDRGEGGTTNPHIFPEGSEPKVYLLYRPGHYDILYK
In short: as §1

[8] = biological target: T4, OTUD4 (UniProt Q01804)
T4 sequence (whole entry): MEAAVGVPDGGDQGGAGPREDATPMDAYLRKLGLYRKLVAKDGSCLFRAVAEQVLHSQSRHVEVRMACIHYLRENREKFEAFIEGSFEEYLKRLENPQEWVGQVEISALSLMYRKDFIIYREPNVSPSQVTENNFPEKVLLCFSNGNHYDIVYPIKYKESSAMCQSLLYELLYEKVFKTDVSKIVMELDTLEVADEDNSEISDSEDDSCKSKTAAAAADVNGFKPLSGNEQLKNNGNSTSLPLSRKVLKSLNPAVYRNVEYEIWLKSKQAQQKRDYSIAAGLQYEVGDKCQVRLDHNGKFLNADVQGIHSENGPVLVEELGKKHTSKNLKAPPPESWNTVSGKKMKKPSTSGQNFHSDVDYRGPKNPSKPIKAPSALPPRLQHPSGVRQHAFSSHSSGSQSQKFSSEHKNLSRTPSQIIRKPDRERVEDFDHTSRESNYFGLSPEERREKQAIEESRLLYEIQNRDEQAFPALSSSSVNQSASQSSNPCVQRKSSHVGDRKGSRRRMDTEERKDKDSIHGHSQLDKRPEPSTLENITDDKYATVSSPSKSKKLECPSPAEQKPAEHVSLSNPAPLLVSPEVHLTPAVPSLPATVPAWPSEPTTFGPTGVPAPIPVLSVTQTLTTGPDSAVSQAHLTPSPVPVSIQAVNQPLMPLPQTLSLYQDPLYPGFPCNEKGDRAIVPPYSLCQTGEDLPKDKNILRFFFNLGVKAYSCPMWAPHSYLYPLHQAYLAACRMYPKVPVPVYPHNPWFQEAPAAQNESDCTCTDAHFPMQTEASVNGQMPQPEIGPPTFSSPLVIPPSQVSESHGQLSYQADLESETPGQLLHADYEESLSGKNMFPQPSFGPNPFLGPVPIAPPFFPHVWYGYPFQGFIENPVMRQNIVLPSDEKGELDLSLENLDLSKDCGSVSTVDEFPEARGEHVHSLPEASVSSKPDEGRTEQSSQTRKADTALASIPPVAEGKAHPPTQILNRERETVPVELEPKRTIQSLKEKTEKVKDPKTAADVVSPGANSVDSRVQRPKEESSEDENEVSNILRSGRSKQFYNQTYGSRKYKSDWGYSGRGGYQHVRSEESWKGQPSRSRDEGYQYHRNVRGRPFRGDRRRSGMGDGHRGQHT
In short: as §1

[9] = biological target: T5, OTUD5 (UniProt Q96G74)
T5 sequence (whole entry): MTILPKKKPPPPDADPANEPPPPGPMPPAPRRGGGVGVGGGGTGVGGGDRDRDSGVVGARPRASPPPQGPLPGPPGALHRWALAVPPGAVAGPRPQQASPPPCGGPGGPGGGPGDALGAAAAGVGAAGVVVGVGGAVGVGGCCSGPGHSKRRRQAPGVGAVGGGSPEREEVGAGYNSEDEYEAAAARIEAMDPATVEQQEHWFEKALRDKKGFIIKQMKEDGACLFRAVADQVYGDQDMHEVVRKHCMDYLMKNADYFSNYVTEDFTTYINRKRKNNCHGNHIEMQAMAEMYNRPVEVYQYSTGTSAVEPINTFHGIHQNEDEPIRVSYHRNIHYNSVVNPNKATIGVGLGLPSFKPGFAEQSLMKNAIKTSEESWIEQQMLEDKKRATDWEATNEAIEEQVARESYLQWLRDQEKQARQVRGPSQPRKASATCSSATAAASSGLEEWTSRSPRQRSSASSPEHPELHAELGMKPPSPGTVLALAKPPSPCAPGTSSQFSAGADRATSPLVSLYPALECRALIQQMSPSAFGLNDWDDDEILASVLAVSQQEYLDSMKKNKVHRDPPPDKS
In short: as §1

`CC(NC(=O)CCl)c1cnn(C2CC2)c1` (centres undefined) was tested, and the “log2 ratio of Biotin-Ahx-Ub-VS probe labelling” value (“log2 ratio” below) [1] was 0.171, the “log2 ratio” value [2] was -0.145 and the “log2 ratio” value [3] was -2.22 (active). For the same compound, the “log2 ratio” value [4] was -0.625, the “log2 ratio” value [5] was 0.172 and the “log2 ratio” value [6] was -0.0989. For the same compound, the “log2 ratio” value [7] was -0.137, the “log2 ratio” value [8] was -0.268 and the “log2 ratio” value [9] was -0.626.
